Laboratory results from PubChem BioAssay (Tox21).
Where “and” joins values, the source holds several entries; their conditions need not be identical. Identical values can stand only once. Inconclusive results are not listed. A number with no mark means an inactive call. Calls of active or inactive are those of the source. Calls come from the whole dose curve; as a rule, active = well fitted inhibition curve with a large enough effect in the repeat runs; inconclusive = weak or mixed curves, or effect the other way; inactive = no such curve, though single readings can be large or run the other way.

molecular target: Nuclear receptor ROR-gamma (Homo sapiens) (UniProt P51449); assay: qHTS assay to identify small molecule antagonists of the retinoid-related orphan receptor gamma (ROR-gamma) signaling pathway (AID 1159521; note: nearly all actives have a fitted effect of over 50% in size; for activity change, negative = inhibition: top concentration of the series differs between compounds); conditions: Tet-on RORgamma CHO cells, RORE-luciferase, 16 h; series mostly up to 92.4 µM; activity change, negative = inhibition: at the top concentration
Source text: U.S. Tox21 Program National Center for Advancing Translational Sciences [NCATS] NIH Chemical Genomics Center [NCGC] U.S. Environmental Protection Agency [EPA] National Institutes of Environmental Health Sciences [NIEHS] National Toxicology Program [NTP] U.S. Food and Drug Administration [FDA] Tox21 Assay Overview: Nuclear steroid hormone receptors are involved in many biological processes including inflammatory responses, cell proliferation, and apoptosis. Environmental factors or compounds disrupting these nuclear receptor pathways and gene expression may promote susceptibility to immunotoxicants and autoimmune diseases. One important group of these expression factors are the retinoid-related orphan receptors. To assess compounds that may interfere with the retinoid-related orphan receptor gamma (ROR-gamma) transcription factor, a cell-based luciferase assay was used. The CHO cell-based assay utilizes a TET-inducible ROR expression factor and ROR response element-LUC reporter gene. Reporter gene activity was induced using Doxycycline Hyclate and measured after 16 hr incubation. Tet-on ROR gamma CHO cells were used to screen against the Tox21 10K compound library for ROR gamma antagonists by quantification of decreased reporter gene activity in terms of decreased luminescence.
Tox21 Assay Protocol Summary: Tet-on ROR gamma CHO cells were dispensed at 1,000 cells in 4 uL of culture medium per well into white wall/solid bottom 1536-well plates using a Multidrop Combi (Thermo Scientific, Waltham, MA) dispenser. Following incubation at 37 C and 5% CO2 for 4 hr, 23 nL of compounds dissolved in DMSO, positive controls or DMSO only were transferred by a Pintool station (Kalypsys, San Diego, CA) and after 2 hr incubation at 37 C, one ul of 1 uM (final concentration) of Doxycycline Hyclate was added to all the wells by using a Flying Reagent Dispenser (FRD) (Aurora Discovery, San Diego, CA). After 16 hr incubation at 37 C and 5% CO2, 5 uL of ONE-Glo reagent (Promega Corporation, Madison, WI) was added to each assay plate using FRD. After 30 min incubation at room temperature, luminescence was quantified on a ViewLux plate reader (Perkin Elmer, Waltham, MA).
% is set by controls: 0 for no effect and ±100 for the full control effect; potency is the fitted concentration of half-maximal effect.

Structure (SMILES)	activity change, negative = inhibition	Potency
COC(=O)c1ccccc1OC	17.1%	
CCCCN(CCCC)CC(O)c1cc(Cl)cc2c1-c1ccc(Cl)cc1/C2=C/c1ccc(Cl)cc1 (stereo not given)		29.8 µM (active)
Cc1cc(-n2nc3ccc(Cl)cc3n2)c(O)c(C(C)(C)C)c1	21.1% [at 42.5 µM]	
Cc1nc2n(c(=O)c1CCN1CCC(c3noc4cc(F)ccc34)CC1)CCCC2	-22.1% [at 42.5 µM]	
COc1ccc2c(c1)c(CC(=O)OC/C=C(\C)CC/C=C(\C)CCC=C(C)C)c(C)n2C(=O)c1ccc(Cl)cc1	37.8% [at 42.5 µM]	
CC[N+](CC)(CC)CCOC(=O)C(C1CCCC1)C1CCCC1	10.6% [at 42.5 µM]	
CCCCCCCCCCCCCC[N+](C)(C)C		11.8 µM (active) and 24.3 µM (active) and 11.9 µM (active)
CCn1c2ccccc2c2cc([N+](=O)[O-])ccc21	8.07%	
CC(C)(C)c1ccc(C(O)CCCN2CCC(C(O)(c3ccccc3)c3ccccc3)CC2)cc1 (stereo not given)		13.3 µM (active)
CC(N=C(NC#N)Nc1ccncc1)C(C)(C)C (stereo not given)	-4.45% [at 42.5 µM]	
C=Cc1cccc(C)c1		inactive
CC(C)=CCC1=C(O)c2ccccc2C(=O)C1=O		13.6 µM (active)
CCCC1CCC(=O)CC1	13.8%	
CCOc1ccc2ccccc2c1C(=O)N[C@@H]1C(=O)N2[C@@H]1SC(C)(C)[C@@H]2C(=O)O	36.8% [at 42.5 µM]	
O=C(O)Cc1ccccc1Nc1c(Cl)cccc1Cl	-24.8% [at 42.5 µM]	
CCCCCCCCCCCCCCCC[N+](C)(C)CC		17.3 µM (active) and 2.98 µM (active)
CC/C=C\CCCCCO	15.7%	
CN(C)Cc1cc(C(C)(C)C)c(O)c(C(C)(C)C)c1	-19.9%	
CCN(CC)C(=O)c1cc(S(=O)(=O)Cc2ccccc2)c(N2CCC(c3ccccc3)CC2)cc1N(CC)CCN(C)C		21.4 µM (active)
Cc1cc(C)c(/C=C2\C(=O)Nc3ccccc32)[nH]1	-5.83% [at 42.5 µM]	

Structure (SMILES)	activity change, negative = inhibition	Potency
CCC(CC)(CC(=O)Nc1cccc(/C=C/c2nc(C3CCC3)cs2)c1)C(=O)O	23.5% [at 42.5 µM]	
CCC(C)(CCC(C)C)C(=O)[O][Sn]([CH3])([CH3])[O]C(=O)C(C)(CC)CCC(C)C (stereo not given)		27.3 µM (active)
COc1cccc(OC)c1C(=O)O	14.6%	
C[Si](Cl)(c1ccccc1)c1ccccc1	-4.63%	
Nc1nc(N)nc(-c2cc(Cl)ccc2Cl)n1	-4.57% [at 42.5 µM]	
c1cnccn1	2.6%	
CC1(C)CCC[C@]2(C)[C@H]3CC(=O)O[C@]3(C)CC[C@@H]12	-16.4%	
CCCCCCCC	8.72%	
CCC(C)n1ncn(-c2ccc(N3CCN(c4ccc(OC[C@H]5CO[C@](Cn6cncn6)(c6ccc(Cl)cc6Cl)O5)cc4)CC3)cc2)c1=O (stereo not given in full)		1.19 µM (active)
CCN(CCN)c1cccc(C)c1		inactive
CCc1cccc(CC)c1NC(=O)CN(CC(=O)O)CC(=O)O	33.8% [at 42.5 µM]	
COC(=O)Nc1nc2ccc(C(=O)c3ccccc3)cc2[nH]1	11.2% [at 42.5 µM]	
O=C(O)c1cc(-c2ccc(F)cc2F)ccc1O	-3.29% [at 42.5 µM]	
CCCCCCCCCCCCCC[N+](C)(C)Cc1ccccc1		24.7 µM (active) and 26.6 µM (active) and 20 mM (active)
O=C1C(c2[nH]c3ccc(S(=O)(=O)O)cc3c2O)=Nc2ccc(S(=O)(=O)O)cc21	-30%	
CCCCC(CC)COC(=O)CCCCC(=O)OCc1ccccc1 (stereo not given)	62.4%	
CCCCCC/C=C\CCCCCCCC(=O)O	-6.01%	
CN(C)CCN1CCN(c2cccc(Cl)c2)C1=O	-0.951% [at 42.5 µM]	
COc1cc(C)ccc1O	-0.535%	
CCC(CC)C(C)CCOC(C)=O (stereo not given)	0.348%	
